{"source": "paper PMC7862700", "about": "“An all-to-all approach to the identification of sequence-specific readers for epigenetic DNA modifications on cytosine”", "assay_in_all_cases": "DAPPL (digital affinity profiling via proximity ligation, sequencing); 10 mM Tris-HCl pH 7.5, 50 mM NaCl, 1 mM DTT, 4% glycerol, room temperature, 30 min; GST-TFs on glutathione beads, 16-mer random dsDNA library, 0.1% formaldehyde crosslink after washing; high values mean tight binding", "details_in_all_cases": "protein: recombinant; tags: N-terminal GST; dsDNA, one strand shown", "key": {"FLI1": {"biological_target": "T1, FLI1 (Homo sapiens, UniProt Q01543 1-452)", "T1 sequence": "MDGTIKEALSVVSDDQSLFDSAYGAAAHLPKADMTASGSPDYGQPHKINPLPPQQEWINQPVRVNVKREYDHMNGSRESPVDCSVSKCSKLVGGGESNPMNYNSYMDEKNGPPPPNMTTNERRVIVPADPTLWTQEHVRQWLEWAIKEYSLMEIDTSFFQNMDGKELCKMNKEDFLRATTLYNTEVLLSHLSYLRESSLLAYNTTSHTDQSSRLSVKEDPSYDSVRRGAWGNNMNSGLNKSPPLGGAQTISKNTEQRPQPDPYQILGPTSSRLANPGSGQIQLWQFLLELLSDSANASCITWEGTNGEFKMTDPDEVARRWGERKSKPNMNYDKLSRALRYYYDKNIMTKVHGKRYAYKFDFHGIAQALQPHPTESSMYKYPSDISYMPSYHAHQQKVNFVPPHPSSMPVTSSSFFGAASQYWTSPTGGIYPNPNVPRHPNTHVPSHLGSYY", "summary_of_the_method": "(§1)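 Binding signal is defined as a hexamer's read frequency for one factor over its frequency for the tag-only sample. To obtain reads, GST-fused human transcription factors were expressed in yeast, captured on glutathione beads, barcoded with DNA and pooled with that sample. Pools met 200 nmole of a 16-mer random double-stranded DNA library in Tris/NaCl/DTT/glycerol buffer for 30 min at room temperature before washing, 0.1% formaldehyde crosslinking, proximity ligation (BsaI/T4 ligase, 1 h, 37 °C), PCR and Illumina NextSeq500 sequencing.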"}, "ELK1": {"biological_target": "T2, ELK1 (Homo sapiens, UniProt P19419 1-428)", "T2 sequence": "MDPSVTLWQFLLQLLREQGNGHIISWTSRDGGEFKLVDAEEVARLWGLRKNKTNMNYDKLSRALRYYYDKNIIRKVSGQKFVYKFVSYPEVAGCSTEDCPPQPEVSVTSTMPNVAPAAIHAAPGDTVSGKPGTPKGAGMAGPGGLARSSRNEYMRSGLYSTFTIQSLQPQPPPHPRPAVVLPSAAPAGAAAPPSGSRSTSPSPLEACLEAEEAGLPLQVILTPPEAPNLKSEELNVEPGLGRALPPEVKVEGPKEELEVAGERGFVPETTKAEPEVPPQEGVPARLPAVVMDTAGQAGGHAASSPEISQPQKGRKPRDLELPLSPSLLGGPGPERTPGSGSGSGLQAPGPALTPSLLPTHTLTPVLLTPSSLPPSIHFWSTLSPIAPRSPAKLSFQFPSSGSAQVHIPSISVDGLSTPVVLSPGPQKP", "summary_of_the_method": "as §1"}, "GABPA": {"biological_target": "T3, GABPA (Homo sapiens, UniProt Q06546 1-454)", "T3 sequence": "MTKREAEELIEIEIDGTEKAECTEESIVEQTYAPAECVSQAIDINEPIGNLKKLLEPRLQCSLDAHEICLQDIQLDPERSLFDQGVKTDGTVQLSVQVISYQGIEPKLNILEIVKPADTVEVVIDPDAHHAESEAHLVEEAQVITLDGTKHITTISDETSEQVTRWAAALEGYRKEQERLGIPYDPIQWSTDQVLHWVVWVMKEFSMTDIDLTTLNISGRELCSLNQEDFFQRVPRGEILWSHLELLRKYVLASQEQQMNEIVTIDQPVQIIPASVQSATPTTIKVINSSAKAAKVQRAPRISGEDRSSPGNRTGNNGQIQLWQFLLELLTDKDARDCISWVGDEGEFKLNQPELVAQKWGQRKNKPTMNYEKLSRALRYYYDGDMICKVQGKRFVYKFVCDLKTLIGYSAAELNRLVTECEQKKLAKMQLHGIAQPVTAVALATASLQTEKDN", "summary_of_the_method": "as §1"}, "ERG": {"biological_target": "T4, ERG (Homo sapiens, UniProt P11308 1-479)", "T4 sequence": "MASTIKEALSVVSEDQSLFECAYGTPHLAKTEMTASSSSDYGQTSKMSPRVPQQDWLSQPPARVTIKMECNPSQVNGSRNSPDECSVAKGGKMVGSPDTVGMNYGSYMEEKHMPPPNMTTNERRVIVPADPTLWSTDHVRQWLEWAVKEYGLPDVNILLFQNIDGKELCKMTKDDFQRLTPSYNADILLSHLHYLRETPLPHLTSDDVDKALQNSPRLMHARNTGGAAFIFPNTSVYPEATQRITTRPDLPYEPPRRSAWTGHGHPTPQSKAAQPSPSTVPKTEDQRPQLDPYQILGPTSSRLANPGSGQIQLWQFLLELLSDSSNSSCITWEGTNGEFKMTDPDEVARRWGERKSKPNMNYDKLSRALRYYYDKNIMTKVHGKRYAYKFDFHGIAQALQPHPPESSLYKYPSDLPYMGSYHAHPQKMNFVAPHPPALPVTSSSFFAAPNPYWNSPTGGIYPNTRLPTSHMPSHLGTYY", "summary_of_the_method": "as §1"}, "ELF1": {"biological_target": "ELF1 (Homo sapiens, UniProt P32519 1-619)", "sequence (P32519 whole entry)": "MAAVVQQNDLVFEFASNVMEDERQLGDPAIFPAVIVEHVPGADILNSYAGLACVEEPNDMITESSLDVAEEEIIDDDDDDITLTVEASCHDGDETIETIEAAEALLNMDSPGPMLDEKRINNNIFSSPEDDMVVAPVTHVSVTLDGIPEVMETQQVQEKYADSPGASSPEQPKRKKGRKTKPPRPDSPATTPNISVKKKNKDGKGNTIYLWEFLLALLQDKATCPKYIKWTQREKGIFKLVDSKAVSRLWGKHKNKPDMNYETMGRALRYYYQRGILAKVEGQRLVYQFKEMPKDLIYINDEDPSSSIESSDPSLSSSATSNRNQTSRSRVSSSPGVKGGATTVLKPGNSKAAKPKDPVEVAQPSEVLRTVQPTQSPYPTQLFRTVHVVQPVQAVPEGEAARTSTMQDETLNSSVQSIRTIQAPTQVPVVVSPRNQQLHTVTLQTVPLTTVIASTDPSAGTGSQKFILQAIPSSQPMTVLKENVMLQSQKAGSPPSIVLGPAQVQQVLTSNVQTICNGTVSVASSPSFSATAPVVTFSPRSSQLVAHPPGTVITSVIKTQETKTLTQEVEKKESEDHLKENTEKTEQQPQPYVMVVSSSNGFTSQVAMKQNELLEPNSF", "summary_of_the_method": "as §1"}, "EHF": {"biological_target": "T5, EHF (Homo sapiens, UniProt Q9NZC4 1-300)", "T5 sequence": "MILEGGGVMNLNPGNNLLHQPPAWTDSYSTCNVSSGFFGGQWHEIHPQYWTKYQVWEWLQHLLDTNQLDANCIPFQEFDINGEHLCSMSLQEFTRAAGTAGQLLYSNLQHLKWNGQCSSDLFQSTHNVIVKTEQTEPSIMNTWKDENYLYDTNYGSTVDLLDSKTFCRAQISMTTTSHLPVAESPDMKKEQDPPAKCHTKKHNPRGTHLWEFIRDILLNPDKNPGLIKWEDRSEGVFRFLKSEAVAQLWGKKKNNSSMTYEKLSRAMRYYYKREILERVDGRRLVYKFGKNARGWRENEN", "summary_of_the_method": "as §1"}, "SPI1": {"biological_target": "SPI1 (Homo sapiens, UniProt P17947 1-270)", "summary_of_the_method": "as §1"}, "SPIB": {"biological_target": "SPIB (Homo sapiens, UniProt Q01892 1-262)", "sequence (Q01892 whole entry)": "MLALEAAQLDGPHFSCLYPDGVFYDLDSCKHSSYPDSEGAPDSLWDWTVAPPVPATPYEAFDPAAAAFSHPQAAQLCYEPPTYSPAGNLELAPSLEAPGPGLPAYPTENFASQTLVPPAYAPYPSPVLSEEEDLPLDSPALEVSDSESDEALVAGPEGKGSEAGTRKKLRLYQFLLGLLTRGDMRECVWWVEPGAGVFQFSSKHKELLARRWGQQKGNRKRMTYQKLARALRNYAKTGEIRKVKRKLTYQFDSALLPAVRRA", "summary_of_the_method": "as §1"}, "ELK3": {"biological_target": "T6, ELK3 (Homo sapiens, UniProt P41970 1-407)", "T6 sequence": "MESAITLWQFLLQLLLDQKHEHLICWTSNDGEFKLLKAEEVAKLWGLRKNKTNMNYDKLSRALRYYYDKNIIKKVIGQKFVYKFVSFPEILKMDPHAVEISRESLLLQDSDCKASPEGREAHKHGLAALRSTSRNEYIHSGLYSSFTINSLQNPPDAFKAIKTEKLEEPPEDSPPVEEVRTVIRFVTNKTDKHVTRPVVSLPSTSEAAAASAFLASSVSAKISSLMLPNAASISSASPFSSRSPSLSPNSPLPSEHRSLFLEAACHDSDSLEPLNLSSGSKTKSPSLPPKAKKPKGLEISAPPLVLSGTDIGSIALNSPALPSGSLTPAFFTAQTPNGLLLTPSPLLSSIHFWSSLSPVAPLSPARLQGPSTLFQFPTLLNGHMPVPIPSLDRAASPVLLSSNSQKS", "summary_of_the_method": "as §1"}}, "data": [{"sequence": "CCTCGT", "values": [{"measurement": "binding signal", "setting": "FLI1", "result": "1.16 fold enrichment (6-mer frequency, TF over GST control)"}, {"measurement": "binding signal", "setting": "ELK1", "result": "1.1 fold enrichment (6-mer frequency, TF over GST control)"}, {"measurement": "binding signal", "setting": "GABPA", "result": "1.39 fold enrichment (6-mer frequency, TF over GST control)"}, {"measurement": "binding signal", "setting": "ERG", "result": "1.24 fold enrichment (6-mer frequency, TF over GST control)"}, {"measurement": "binding signal", "setting": "ELF1", "result": "1.3 fold enrichment (6-mer frequency, TF over GST control)"}, {"measurement": "binding signal", "setting": "EHF", "result": "1.18 fold enrichment (6-mer frequency, TF over GST control)"}, {"measurement": "binding signal", "setting": "SPI1", "result": "1.31 fold enrichment (6-mer frequency, TF over GST control)"}, {"measurement": "binding signal", "setting": "SPIB", "result": "1.13 fold enrichment (6-mer frequency, TF over GST control)"}, {"measurement": "binding signal", "setting": "ELK3", "result": "1.37 fold enrichment (6-mer frequency, TF over GST control)"}]}, {"sequence": "TGGTCC", "values": [{"measurement": "binding signal", "setting": "FLI1", "result": "1.25 fold enrichment (6-mer frequency, TF over GST control)"}, {"measurement": "binding signal", "setting": "ELK1", "result": "1.23 fold enrichment (6-mer frequency, TF over GST control)"}, {"measurement": "binding signal", "setting": "GABPA", "result": "1.18 fold enrichment (6-mer frequency, TF over GST control)"}, {"measurement": "binding signal", "setting": "ERG", "result": "1.26 fold enrichment (6-mer frequency, TF over GST control)"}, {"measurement": "binding signal", "setting": "ELF1", "result": "1.35 fold enrichment (6-mer frequency, TF over GST control)"}, {"measurement": "binding signal", "setting": "EHF", "result": "1.26 fold enrichment (6-mer frequency, TF over GST control)"}, {"measurement": "binding signal", "setting": "SPI1", "result": "1.18 fold enrichment (6-mer frequency, TF over GST control)"}, {"measurement": "binding signal", "setting": "SPIB", "result": "1.32 fold enrichment (6-mer frequency, TF over GST control)"}, {"measurement": "binding signal", "setting": "ELK3", "result": "1.15 fold enrichment (6-mer frequency, TF over GST control)"}]}, {"sequence": "TTATCA", "values": [{"measurement": "binding signal", "setting": "FLI1", "result": "1.16 fold enrichment (6-mer frequency, TF over GST control)"}, {"measurement": "binding signal", "setting": "ELK1", "result": "1.15 fold enrichment (6-mer frequency, TF over GST control)"}, {"measurement": "binding signal", "setting": "GABPA", "result": "1.05 fold enrichment (6-mer frequency, TF over GST control)"}, {"measurement": "binding signal", "setting": "ERG", "result": "1.06 fold enrichment (6-mer frequency, TF over GST control)"}, {"measurement": "binding signal", "setting": "ELF1", "result": "1.15 fold enrichment (6-mer frequency, TF over GST control)"}, {"measurement": "binding signal", "setting": "EHF", "result": "1.02 fold enrichment (6-mer frequency, TF over GST control)"}, {"measurement": "binding signal", "setting": "SPI1", "result": "1.09 fold enrichment (6-mer frequency, TF over GST control)"}, {"measurement": "binding signal", "setting": "SPIB", "result": "1.1 fold enrichment (6-mer frequency, TF over GST control)"}, {"measurement": "binding signal", "setting": "ELK3", "result": "1.17 fold enrichment (6-mer frequency, TF over GST control)"}]}, {"sequence": "CTTTCG", "values": [{"measurement": "binding signal", "setting": "FLI1", "result": "1.1 fold enrichment (6-mer frequency, TF over GST control)"}, {"measurement": "binding signal", "setting": "ELK1", "result": "1.21 fold enrichment (6-mer frequency, TF over GST control)"}, {"measurement": "binding signal", "setting": "GABPA", "result": "1.26 fold enrichment (6-mer frequency, TF over GST control)"}, {"measurement": "binding signal", "setting": "ERG", "result": "1.15 fold enrichment (6-mer frequency, TF over GST control)"}, {"measurement": "binding signal", "setting": "ELF1", "result": "1.3 fold enrichment (6-mer frequency, TF over GST control)"}, {"measurement": "binding signal", "setting": "EHF", "result": "1.3 fold enrichment (6-mer frequency, TF over GST control)"}, {"measurement": "binding signal", "setting": "SPI1", "result": "1.23 fold enrichment (6-mer frequency, TF over GST control)"}, {"measurement": "binding signal", "setting": "SPIB", "result": "1.39 fold enrichment (6-mer frequency, TF over GST control)"}, {"measurement": "binding signal", "setting": "ELK3", "result": "1.27 fold enrichment (6-mer frequency, TF over GST control)"}]}]}
